# From PubChem
# Sfp PPTase inh: qHTS Assay for Inhibitors of Bacillus subtilis Sfp phosphopantetheinyl transferase (PPTase) | Biochemical Sfp PPTase activity, qHTS | 310,000 tested, 3.5% active | Potency, µM, without a hit: largest response in the series, negative = inhibition, usual class: inhibitors | 4'-phosphopantetheinyl transferase ffp (Bacillus subtilis), Q9F4F7;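 note: the enzyme is Sfp with the accession as filed and its product quenches rhodamine fluorescence; 0% = enzyme reaction without inhibitor and -100% = no enzyme wells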
#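 Step 1, compound plus 15 nM Sfp-PPTase, 15 min, room temperature. Step 2, add rhodamine-CoA (5 uM) and BHQ-2-YbbR (12.5 uM). Step 3, read 525/598 nm fluorescence at 0 and 30 min.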
# GRP78 ERSR act: qHTS for Inducers of the Endoplasmic Reticulum Stress Response (ERSR) in Human Glioma: qHTS | 420,000 tested, 0.02% active | Potency, µM, for the others: top-dose activation, usual class: activators | U87-MG GRP78 promoter luciferase reporter, 16 h | AID 602332, 2012; note: series mostly up to about 76 µM; % of control where 0% means no effect; nearly all actives have a fitted effect of over 35% in size
#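 Stably transfected U87-MG glioma cells carrying a GRP78-based luciferase sensor; 16 h compound incubation. Luminescence end-point read 10 min after Bright-Glo addition at room temperature.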
# VDR inhibitor: Inhibitors of the vitamin D receptor (VDR): qHTS; VDR-SRC2-3 peptide fluorescence polarization, 2 h; Potency, µM, without a hit: max response, negative = inhibition, usual class: inhibitors; 400,000 tested, 0.93% active; note: % is set by controls: 0 for no effect and ±100 for the full control effect
#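 Reagent solutions, kept cold and dark, are dispensed first; compounds are then pinned in at 23 nl, plates briefly spun, and incubated 2 h at ambient temperature. Inhibition of VDR–SRC2-3 peptide binding is read by fluorescence polarization.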
# G9a inh: qHTS Assay for Inhibitors of Histone Lysine Methyltransferase G9a. Histone-lysine N-methyltransferase EHMT2 (Homo sapiens), Q96KQ7. G9a H3K9 monomethylation, AlphaScreen, 2 h. AID 504332, 2011. Potency, µM (top dose mostly 102 µM), for inactives: top-dose activity, negative = inhibition, hits mostly inhibitors. 350,000 tested, 8.8% active; note: % is set by controls: 0 for no effect and ±100 for the full control effect; nearly all actives have a fitted effect of over 75% in size
#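 AlphaScreen detection with an anti-monomethyl H3K9 antibody quantified product after a 2 h room-temperature reaction containing 500 nM biotinylated H3K9 peptide, 20 µM SAM and 20 nM enzyme, which had been preincubated 15 min with compound.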
# ALOX12 inh: Primary qHTS assay for inhibitors of human arachidonate 12S-lipoxygenase (ALOX12): Round 2 | Polyunsaturated fatty acid lipoxygenase ALOX12 (Homo sapiens), P18054 | purified 12hLO, xylenol orange hydroperoxide absorbance | Potency, µM (series often up to 108 µM), for the others: top-dose activity change, negative = inhibition, usual class: inhibitors | 580,000 tested, 1.1% active | AID 1671190, 2021; note: % is set by controls: 0 for no effect and ±100 for the full control effect
# Target sequence (P18054 whole entry, looked up): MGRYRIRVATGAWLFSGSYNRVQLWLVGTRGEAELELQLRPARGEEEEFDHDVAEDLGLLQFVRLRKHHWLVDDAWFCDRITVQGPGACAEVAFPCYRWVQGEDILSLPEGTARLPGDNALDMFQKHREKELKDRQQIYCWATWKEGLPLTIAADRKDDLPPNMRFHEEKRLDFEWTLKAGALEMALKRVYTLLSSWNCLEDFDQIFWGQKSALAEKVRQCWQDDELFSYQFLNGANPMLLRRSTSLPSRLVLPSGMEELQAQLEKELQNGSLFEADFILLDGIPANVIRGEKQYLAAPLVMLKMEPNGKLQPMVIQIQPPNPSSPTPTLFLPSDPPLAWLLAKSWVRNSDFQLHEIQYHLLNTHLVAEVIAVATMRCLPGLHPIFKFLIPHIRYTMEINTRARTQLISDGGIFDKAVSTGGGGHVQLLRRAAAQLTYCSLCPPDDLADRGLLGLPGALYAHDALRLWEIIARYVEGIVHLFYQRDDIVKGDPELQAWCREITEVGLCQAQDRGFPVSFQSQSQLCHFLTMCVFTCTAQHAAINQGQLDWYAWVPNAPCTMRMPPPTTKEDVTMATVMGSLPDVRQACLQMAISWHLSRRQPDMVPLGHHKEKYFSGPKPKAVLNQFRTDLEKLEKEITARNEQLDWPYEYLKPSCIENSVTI
#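 Purified human 12hLO at 150 nM in 25 mM Hepes, 0.01% Triton X-100, pH 7.0, preincubated 15 min at room temperature with compound. Reaction started with 40 uM arachidonic acid, 30 min at room temperature. Hydroperoxide measured by Fe-xylenol orange, 573/405 nm absorbance ratio.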
# * = called active by the depositor; ? = inconclusive; . = not tested or not shown; [ ] = dose if it differs, or a comment. Shown is part of a subset that was picked to be rich in hits. Calls come from the whole dose curve; as a rule, active = well fitted curve in the direction sought with a large enough effect; inconclusive = small, poorly fitted or top-dose-only effect, or another doubt; inactive = no such curve, though single readings can be large; an effect the other way counts as inactive or inconclusive. Potency is the fitted concentration of half-maximal effect.
SMILES,Sfp PPTase inh,GRP78 ERSR act,VDR inhibitor,G9a inh,ALOX12 inh
COC(=O)C1=C(C)NC(=O)/C1=C\N(C)C,-4%,-6%,-11%,40µM*,4%
Cc1cccc(C(=O)NC(=S)Nc2ccc(S(=O)(=O)N3CCCCC3)cc2)c1,5%,-6%,-16%,-7%[12.7 µM],11µM*
Cc1ccc([N+](=O)[O-])c(-c2n[nH]c(=S)n2-c2cccc(Cl)c2)c1,4%,-1%,-14%,2µM*,?
COc1ccc(NC(=S)NNc2ccc(C(=O)O)cc2)cc1,-34%,6%,32µM*,79µM*,-21%
Cc1cc2nc3c(=O)[nH]c(=S)[nH]c3nc2cc1NC(=O)C(F)(F)F,79µM*,4%,5%,28µM*,?
FC(F)(F)c1cccc(N2Cc3ccccc3C2)c1,-6%,3%,9%,16%[0.0925 µM],-30%
CCC(CC)NC(=O)COC(=O)c1cc(C)ccc1C,.,.,.,.,30%
O=c1cc(CO)oc(C(Nc2ccccn2)c2ccc(C(F)(F)F)cc2)c1O (configuration not stated),?,0%,?,1.6µM*,?
Clc1ccc2c(N/N=C/c3ccccc3)ccnc2c1,.,.,.,.,65%
Cc1cccc(C)c1N1C(=O)C(CCc2ccccc2)N(C(=O)c2ccc(F)cc2)c2ccccc21 (configuration not stated),.,.,.,.,8%
O=C(c1ccc(Br)o1)N1CCC(Cc2ccccc2)CC1,-3%,-2%,10%,40µM*,?
COc1ccc(C2=NN3C(C2)c2ccccc2OC3c2cccs2)cc1 (configuration not stated),10%,7%,-18%,40µM*,?
COc1cc(OC)c(NC2=CC(=O)C(=O)c3ccccc32)cc1Cl,-6%,-4%,-8%,40µM*,?
COc1ccc(-n2c(-c3ccco3)n[nH]c2=S)cc1,-19%,-5%,-1%,4µM*,?
COc1ccc2c(c1)c(=O)oc1cc(OCC(=O)NC3CC3)ccc12,9%,-2%,-2%,?,0%
CC1CCCN(CCCOc2ccc(Br)cc2Cl)C1 (configuration not stated),-21%,0%,-6%,20µM*,1.1µM*
CN(Cc1ccccc1)Cc1nc2c(n1Cc1ccccc1)C(=O)N(Cc1ccccc1C#N)CCN2,.,.,.,.,24%
CS(=O)(=O)N1CCN(c2ccc(NC(=O)COc3ccc(Cl)cc3)cc2)CC1,.,.,.,.,-3%
COc1cc(OC)c(OC)cc1/C=N/n1c(-c2n[nH]c3c2CCC3)n[nH]c1=S,22µM*,-2%,2%,1.6µM*,-5%
COCCn1c(SC(C)C(=O)NC(N)=O)nnc1-c1cccc(C)c1 (configuration not stated),.,.,.,.,-18%
CC(C)C[C@H](NC(=O)c1ccc2nc(-n3cccc3)sc2c1)C(=O)NCc1ccncc1,.,.,.,.,23%
CN(C)CCCNS(=O)(=O)c1ccc(NC2CCCCCC2)c([N+](=O)[O-])c1,-6%,-5%,-17%,71µM*,?
Cc1nc2cc(NC(=O)c3nn(Cc4ccccc4)c(=O)c4ccccc34)ccc2o1,.,.,.,.,6%
O=C(/C=C/c1ccc(N2CCCCC2)c([N+](=O)[O-])c1)c1ccc(O)cc1,-2%,-1%,?,-25%[12.7 µM],-1%
COCCCN1C(=O)C(=O)/C(=C(/O)c2ccc(S(=O)(=O)N3CCCCC3)cc2)C1c1cccc(OC)c1 (configuration not stated),11%,-3%,-7%,45µM*,?
CC(C(=O)NC1C=CS(=O)(=O)C1)N1C(=O)/C(=C\c2ccccc2)SC1=S (configuration not stated),13µM*,0%,8%,.,?
Cc1ccc(CCNC(=O)c2nnn3c2COC(c2ccc(Cl)cc2)C3)cc1 (configuration not stated),.,.,.,.,-1%
CCN1c2cc(C(=O)Nc3ccc(F)c(C)c3)ccc2C(=O)N2CCCCCC21 (configuration not stated),.,.,.,.,-1%
O=C(NC(c1ccccc1)c1ccccc1)c1cc2ccccc2[nH]1,.,.,.,.,-2%
